Experimental data published in PubChem BioAssay (NCI).
Compounds without any hit were thinned out: in the full panel of roughly 79,000, 15% have a hit. Unmarked numbers belong to inactive results. Active and inactive are the calls of the source. No stated cut-off is given here; in the data, active means growth inhibition above about 70%; inactive means the rest.

Columns and labels:
[1] = NCI Yeast Anticancer Drug Screen. Data for the rad50 strain (AID 155);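 further: 0% = growth of vehicle-only cultures of the same strain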; conditions: S. cerevisiae rad50 strain growth inhibition; at 50.0 µM; hits give high values
Method in brief: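 Genetically altered yeast (DNA repair pathway); compound treatment; growth inhibition vs vehicle ctrl.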

[2] = NCI Yeast Anticancer Drug Screen. Data for the mec2-1 strain (AID 157); conditions: S. cerevisiae mec2-1 strain, at 50.0 µM, hits give high values
Method in brief: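 Strain: mec2-1 (DNA repair/cell cycle alteration). Compound exposure, then growth measured; inhibition expressed relative to vehicle.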

[3] = NCI Yeast Anticancer Drug Screen. Data for the sgs1 mgt1 strain (AID 161);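 further: 0% = growth of cultures given vehicle only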; conditions: S. cerevisiae sgs1 mgt1 strain, at 50.0 µM, hits give high values
Method in brief: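 Mutant yeast exposed to compound; growth scored against vehicle-only wells.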

[4] = NCI Yeast Anticancer Drug Screen. Data for the cln2 rad14 strain (AID 165);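 further: 0% = growth equal to vehicle treated cultures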; conditions: S. cerevisiae cln2 rad14 strain, at 50.0 µM, hits give high values
Method in brief: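 Compounds are applied to the cln2 rad14 yeast strain, and growth is then compared with that of vehicle-treated cultures to give inhibition.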

[5] = NCI Yeast Anticancer Drug Screen. Data for the bub3 strain (AID 167); conditions: S. cerevisiae bub3 mutant strain, at 50.0 µM, hits give high values
Method in brief: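 Yeast carrying a defined mutation is treated with each compound, and growth is compared with that of vehicle-exposed cells to give inhibition.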

[6] = NCI Yeast Anticancer Drug Screen. Data for the mlh1 rad18 strain (AID 175); conditions: S. cerevisiae mlh1 rad18 strain growth inhibition; at 50.0 µM; hits give high values
Method in brief: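 Read-out is yeast growth inhibition, calculated against vehicle-only controls. The compound was applied to a strain engineered with DNA damage repair alterations.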

| Structure (SMILES) | growth inhibition [1] [%] | growth inhibition [2] [%] | growth inhibition [3] [%] | growth inhibition [4] | growth inhibition [5] | growth inhibition [6] |
| --- | --- | --- | --- | --- | --- | --- |
| CCCCCC/C(C)=N\NC(N)=O | 29.9 | 14.4 | 11.6 | 12.4% | -0.95% | -23.1% |
| OCCCC1CCN(CCO)CC1 | -22.2 | -27.5 | -18.8 | 1.3% | -8.7% | -10.3% |
| COC1C=C(Br)C(=O)C(C)O1 (stereo unspecified) | 5.7 | 1.3 | -25.6 | -2.3% | 21.2% | -1.8% |
| COc1ccc([N+](=O)[O-])c2ncncc12 | -14.4 | -12 | 0.8 | 6.6% | -10.9% | 20.6% |
| C1=Nc2ccccc2/C1=C/c1ccc2c(c1)OCO2 | 24.3 | 11.7 | -6.9 | -55.6% | 8.85% | 8.5% |
| C=CCN1/C(=C(\C#N)c2nc3ccccc3[nH]2)Sc2c1nc[nH]c2=O | -51.6 | -27.9 | -32 | -32% | -32.9% | -49.8% |
| COc1cc(NCCCCCCNCC(C)C)c2nccc(C)c2c1 | 53.1 | 44.5 | 62.8 | 18.1% | 37.6% | 21.6% |
| CC1=C(C(=O)N(C)c2ccc(Cl)c(C(=O)OC(C)C)c2)SCCO1 | -19.6 | -50.8 | -12.1 | -6% | -11.8% | -28.1% |
| CSC(N)=Nc1c(C)cccc1C | 3.55 | 22.9 | 5.35 | -4.1% | 2.9% | -16.7% |
| Cc1csc(-c2ccncc2)n1 | 6.05 | 6.9 | -1.55 | -8.3% | 20.5% | -5.35% |
| CC(C)C(=O)OC1(Cc2cccc[n+]2C)CCCCC1 | 8.8 | 9.6 | 22.6 | 27.4% | 12.9% | 1.45% |
| CC(C)(C)OC(=O)C(C1NC2C(=O)OCC2(CO)S1)N1C(=O)c2ccccc2C1=O (stereo unspecified) | 38.6 | -1.65 | 25.9 | -6.35% | -1.75% | 12.5% |
| O=C1CN2C(c3ccccc3)=NN(c3ccc([N+](=O)[O-])cc3)C2(c2ccccc2)c2cc(Cl)ccc2N1CC1CC1 (stereo unspecified) | 25.6 | -10.9 | -7.4 | 20.9% | 11.2% | 23.4% |
| COc1cnc(NS(=O)(=O)c2ccc(N)cc2)nc1 | -12.2 | -9.8 | -9.45 | 10.2% | -10% | -7.2% |
| Clc1ccccc1-c1nnc(-c2cccc(-c3nnc(-c4ccccc4Cl)o3)n2)o1 | -1.65 | 6.75 | -6.55 | -9.1% | -3.4% | 12% |
| CCCCCCCC[n+]1cccc(C#N)c1 | 12.7 | 23.6 | 21.4 | 16.7% | 36% | 19.1% |
| c1scc2c1COCCOCCOCCOCc1cscc1COCCOCCOCCOC2 | -20.2 | -26.1 | -38.4 | 26.6% | -30.4% | -46.5% |
| CCCCCCCCCCCCCCCCCCNC(=O)Nc1ccc(OC)cc1OC | 15.4 | 37 | -0.3 | 3% | 2.8% | 13.3% |
| NC(=O)c1cccc(NC=O)c1 | 5.3 | 6 | 22.1 | 29.7% | 4.45% | 25.8% |
| COc1ccc(/C=c2\sc3n(c2=O)C(N)=C(C#N)C(c2ccc(OC)cc2)C=3c2nc3ccccc3[nH]2)cc1 (stereo unspecified) | 18.1 | -13.2 | 9.95 | -16.1% | 8.95% | 11.3% |
| CC1(C)OC(=C(C#N)C#N)C(C#N)=C1/C=C/c1ccncc1 | 25.7 | 29.4 | 19.8 | 18.2% | 31.5% | -2.45% |

| Structure (SMILES) | growth inhibition [1] [%] | growth inhibition [2] [%] | growth inhibition [3] [%] | growth inhibition [4] | growth inhibition [5] | growth inhibition [6] |
| --- | --- | --- | --- | --- | --- | --- |
| O=C(NCCCCCCNC(=O)c1ccccn1)c1ccccn1 | 0.25 | -9.9 | 9.05 | -7.15% | -14.8% | -0.8% |
| O=C1CCCC(=S)N1 | 3.1 | 4.2 | 9.35 | 16.8% | 14.3% | 6.1% |
| Cc1c[n+]([O-])cc(C)c1N=Nc1ccc(N(C)C)cc1 | 2.55 | -7.7 | -7.95 | 11.1% | 11.9% | 18.2% |
| C=C(CC[C@@H](C)[C@H]1CC[C@@]2(C)C3=C(CC[C@]12C)[C@@]1(C)CC[C@H](O)[C@@H](C)C1CC3)C(C)C (stereo partly specified) | 10.4 | 2.8 | 45.2 | 37.8% | 14.6% | 71.5% (active) |
| CC(=O)OCC(OC(C)=O)C(OC(C)=O)C(/C=C/[N+](=O)[O-])OC(C)=O (stereo unspecified) | 9.9 | 3.65 | 2.4 | -24.6% | -3.4% | -2.05% |
| OC(c1ccccc1)C1CC2C=CC1C2 (stereo unspecified) | 10.4 | 3.9 | 3.75 | 3.05% | -2.05% | 2.6% |
| Cn1cc(S(=O)(=O)NC(=O)Nc2ccc(Cl)cc2)c2ccccc21 | -19.4 | -9.85 | -1.05 | 29.7% | -20.1% | -13.9% |
| O=C1CC(c2ccccc2)C(c2ccccc2)C1 (stereo unspecified) | 6 | 0.45 | 4.2 | 4.2% | -24.1% | -0.25% |
| Cc1cc(Cl)ccc1OCC(=O)OCC(C)(C)[N+](=O)[O-] | 6.05 | 19.1 | 20.4 | -80.2% | 36.6% | 33.7% |
| CCCCCCC1(/C=C/c2ccc(Cl)cc2Cl)OCCCO1 | 3.3 | 9.1 | -5.45 | -2.75% | 11.8% | 3.65% |
| C=C1C(=O)O[C@@H]2/C=C(\C)CC/C=C(/C)CC[C@@H]12 | 45.8 | 52.2 | 61.6 | 32.8% | 54.4% | 58.1% |
| O=C(CBr)c1cc2ncccc2c2ccccc12 | 46.6 | 51 | 62.2 | 98.6% (active) | 99% (active) | 68.9% |
| OCC(O)COCC#Cc1ccccc1 (stereo unspecified) | 6 | 1.85 | 3.1 | -60.2% | -14.6% | 16.2% |
| CCSC1=C(SCC)C(=O)C(SCC)=C(SCC)C1=O | -1.25 | 16.1 | 13.9 | -22.4% | -1.65% | 15.4% |
| CN1C(=O)Cn2c(n[nH]c(=O)c2=O)-c2cc(Cl)ccc21 | -22.4 | 12.3 | 10.3 | -36.5% | 12.9% | 6.2% |
| O=C(O)CSc1n[nH]c(-c2ccco2)n1 | -4.05 | 4.25 | 3 | 14.1% | 11.1% | 7.7% |
| COc1cccc(N=N/C(=N/NC(=O)c2cc(Cl)ccc2O)c2ccc(N(CCC#N)CCC#N)cc2C)c1 | -18.9 | -16.8 | -18.9 | -18.6% | -17.9% | -47.6% |
| OCC(O)C(OC1OC(CO)C(O)C(O)C1O)c1nn(-c2ccc(F)cc2)c2nc3cc(Cl)c(Cl)cc3cc12 (stereo unspecified) | 13.6 | -10.1 | -26.8 | 29.9% | 6.45% | -1.55% |
| CCOC(=O)C1=NN(c2ccccc2)C(=O)/C1=C\N1CC(=O)NC1=S | -19.4 | -14.2 | -31.5 | -10.2% | 9.85% | -32.1% |
| CC(=O)OCC1OC(OC(C)=O)C(NS(=O)(=O)Cc2ccccc2)C(OC(C)=O)C1OC(C)=O (stereo unspecified) | 10.5 | 17.4 | 13.7 | -1.35% | -1.2% | 20.4% |
